Measured values: PubChem BioAssay (NCATS)
Records with an inconclusive call do not appear. A number with no mark means an inactive call. Active and inactive are the calls of the source. The call rests on the fitted dose curve; in most records, active means well fitted curve in the direction sought with a large enough effect; inconclusive means small, poorly fitted or top-dose-only effect, or another doubt; inactive means no such curve, though single readings can be large; an effect the other way counts as inactive or inconclusive.

What was measured:
Tov112D = experiment: Primary qHTS to identify gynecologic anti-cancer compounds using libraries of approved drugs and bioactive compounds (AID 1345084); settings: Gynecologic cancer cell panel viability, ATPlite luminescence, 48 h; series mostly up to 57.5 µM; further: nearly all actives have a fitted effect of over 55% in size
How it was run: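 Five-point cytotoxicity, 48 h drug exposure at 37 C, 5% CO2, on cells seeded 16 h beforehand. ATP content read by ATPlite luminescence.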

[1] = Drug repurposing screens with cells derived from glioblastoma tumor samples (AID 1345199); settings: GBM patient neurospheres viability, ATP luminescence, 48 h; further: nearly all actives have a fitted effect of over 40% in size
How it was run: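 Four patient lines of CD133+ GBM neurospheres were screened at several concentrations; hits were retested in those lines plus three slower-growing GBM lines, using 48-hour treatment and ATP-based viability.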

[2] = at 45.9 µM (top of the series), tumour line B
[3] = at 45.9 µM (top of the series), tumour line D
[4] = at 46.1 µM (top of the series), tumour line C
[5] = at 46 µM (top of the series), tumour line A
[6] = at 20 µM (top of the series), tumour line C
[7] = at 21.2 µM (top of the series), tumour line B
[8] = at 21.2 µM (top of the series), tumour line D
[9] = at 21.3 µM (top of the series), tumour line A
On the % scale 0 is the no-effect control and ±100 the full control effect; potency means the concentration at half of the fitted maximal effect.

Compound: Clc1ccc2c(c1)C(N1CCNCC1)=Nc1ccccc1O2
- Potency (Tov112D): inactive
- activity, negative = cell killing [1, 2]: -27.8%
- activity, negative = cell killing [1, 3]: -2.29%
- activity, negative = cell killing [1, 4]: -0.706%
- Potency ([1]; tumour line A): 14.1 µM (active)

Compound: O=C(c1ccc(OCCN2CCCCC2)cc1)c1c(-c2ccc(O)cc2)sc2cc(O)ccc12
- Potency (Tov112D): inactive

Compound: CC(C)(C)C(=O)Oc1ccc(S(=O)(=O)Nc2ccccc2C(=O)NCC(=O)O)cc1
- Potency (Tov112D): inactive
- activity, negative = cell killing [1, 2]: -13.7%
- activity, negative = cell killing [1, 3]: -10.4%
- activity, negative = cell killing [1, 5]: -15.5%
- activity, negative = cell killing [1, 4]: -13.4%

Compound: O=C(CCCN1CCC(O)(c2ccc(Cl)cc2)CC1)c1ccc(F)cc1
- Potency (Tov112D): inactive
- activity, negative = cell killing [1, 4]: -10.7%
- Potency ([1]; tumour line A): 11.2 µM (active)
- Potency ([1]; tumour line D): 15.8 µM (active)

Compound: CC(CCc1ccc(O)cc1)NCCc1ccc(O)c(O)c1 (configuration not stated)
- Potency (Tov112D): inactive
- activity, negative = cell killing [1, 4]: 5.45%
- Potency ([1]; tumour line A): 28.2 µM (active)
- Potency ([1]; tumour line B): 31.6 µM (active)

Compound: Cn1ccc2cc3c(cc21)CCN3C(=O)Nc1cccnc1
- Potency (Tov112D): inactive

Compound: CC1COc2c(N3CCN(C)CC3)c(F)cc3c(=O)c(C(=O)O)cn1c23 (configuration not stated)
- Potency (Tov112D): inactive
- activity, negative = cell killing [1, 2]: -12.3%
- activity, negative = cell killing [1, 3]: -0.592%
- activity, negative = cell killing [1, 5]: -24.5%
- activity, negative = cell killing [1, 4]: -10.7%

Compound: Clc1ccc(C(c2ccccc2Cl)C(Cl)Cl)cc1 (configuration not stated)
- Potency (Tov112D): inactive
- activity, negative = cell killing [1, 4]: 32.2%
- Potency ([1]; tumour line A): 22.4 µM (active)

Compound: COc1ccccc1OCCNCC(O)COc1cccc2[nH]c3ccccc3c12 (configuration not stated)
- Potency (Tov112D): inactive
- activity, negative = cell killing [1, 4]: 3.12%
- Potency ([1]; tumour line A): 11.2 µM (active)

Compound: Cc1ccc(C(=O)Nc2ccc(S(=O)(=O)O)c3cc(S(=O)(=O)O)cc(S(=O)(=O)O)c23)cc1NC(=O)c1cccc(NC(=O)Nc2cccc(C(=O)Nc3cc(C(=O)Nc4ccc(S(=O)(=O)O)c5cc(S(=O)(=O)O)cc(S(=O)(=O)O)c45)ccc3C)c2)c1
- Potency (Tov112D): inactive
- activity, negative = cell killing [1, 2]: -18.8%
- activity, negative = cell killing [1, 3]: -0.172%
- activity, negative = cell killing [1, 5]: -24.3%
- activity, negative = cell killing [1, 4]: -24.1%

Compound: CNCCCC12CCC(c3ccccc31)c1ccccc12
- Potency (Tov112D): inactive
- activity, negative = cell killing [1, 4]: 31.2%
- Potency ([1]; tumour line A): 7.94 µM (active)
- Potency ([1]; tumour line B): 17.8 µM (active)
- Potency ([1]; tumour line D): 22.4 µM (active)

Compound: CC1(CN2CCC(n3c(=O)[nH]c4ccccc43)CC2)OCc2ccccc2-n2cccc21 (configuration not stated)
- Potency (Tov112D): inactive

Compound: COc1ccc(CCN(C)CCCC(C#N)(c2ccc(OC)c(OC)c2)C(C)C)cc1OC (configuration not stated)
- Potency (Tov112D): inactive
- activity, negative = cell killing [1, 4]: -2.06%
- Potency ([1]; tumour line A): 10 µM (active)
- Potency ([1]; tumour line B): 35.5 µM (active)

Compound: CCOC(=O)c1ncn2c1CN(C)C(=O)c1cc(F)ccc1-2
- Potency (Tov112D): inactive
- activity, negative = cell killing [1, 2]: -16%
- activity, negative = cell killing [1, 3]: 3.15%
- activity, negative = cell killing [1, 4]: 4.97%

Compound: CC1(C)O[C@H]2CC(=O)OC[C@]23[C@H]2CC[C@@]4(C)[C@H](c5ccoc5)OC(=O)[C@H]5O[C@]54[C@]2(C)C(=O)C[C@@H]13
- Potency (Tov112D): inactive
- activity, negative = cell killing [1, 2]: -1.56%
- activity, negative = cell killing [1, 3]: -7.18%
- activity, negative = cell killing [1, 5]: -18.9%
- activity, negative = cell killing [1, 4]: 3.51%

Compound: COc1cc2nc(N(C)CCCNC(=O)C3CCCO3)nc(N)c2cc1OC (configuration not stated)
- Potency (Tov112D): inactive
- activity, negative = cell killing [1, 6]: -6.33%
- activity, negative = cell killing [1, 7]: -6.29%
- activity, negative = cell killing [1, 8]: 7.29%

Compound: CN1CCC(=C2c3ccccc3CC(=O)c3sccc32)CC1
- Potency (Tov112D): inactive
- activity, negative = cell killing [1, 4]: -13.4%
- Potency ([1]; tumour line A): 14.1 µM (active)
- Potency ([1]; tumour line D): 12.6 µM (active)

Compound: CC(C)C(=O)Nc1ccc([N+](=O)[O-])c(C(F)(F)F)c1
- Potency (Tov112D): inactive

Compound: COC(=O)Nc1nc2ccc(C(=O)c3cccs3)cc2[nH]1
- Potency (Tov112D): 0.316 µM (active)

Compound: NC(=O)OCC(COC(N)=O)c1ccccc1
- Potency (Tov112D): inactive
- activity, negative = cell killing [1, 2]: 2.73%
- activity, negative = cell killing [1, 3]: -0.95%
- activity, negative = cell killing [1, 5]: -11.1%
- activity, negative = cell killing [1, 4]: 48.2%

Compound: Clc1ccc2nsnc2c1NC1=NCCN1
- Potency (Tov112D): inactive
- activity, negative = cell killing [1, 2]: -9.87%
- activity, negative = cell killing [1, 3]: 1.91%
- activity, negative = cell killing [1, 4]: 8.38%

Compound: CS(=O)(=O)Nc1ccc([N+](=O)[O-])cc1Oc1ccccc1
- Potency (Tov112D): inactive
- activity, negative = cell killing [1, 6]: 19.5%
- activity, negative = cell killing [1, 7]: -19.6%
- activity, negative = cell killing [1, 8]: -29.6%
- activity, negative = cell killing [1, 9]: -28.2%

Compound: COc1nc(C)nc(Cl)c1NC1=NCCN1
- Potency (Tov112D): inactive
- activity, negative = cell killing [1, 6]: -9.78%
- activity, negative = cell killing [1, 7]: -2.98%
- activity, negative = cell killing [1, 8]: 12.8%
- activity, negative = cell killing [1, 9]: -26.5%

Compound: Cc1cc(C(C)(C)C)cc(C)c1CC1=NCCN1
- Potency (Tov112D): inactive
- activity, negative = cell killing [1, 6]: -2.93%
- activity, negative = cell killing [1, 7]: -9.52%
- activity, negative = cell killing [1, 8]: -25.7%

Compound: CC[N+](CC)(CC)CCOc1cccc(OCC[N+](CC)(CC)CC)c1OCC[N+](CC)(CC)CC
- Potency (Tov112D): inactive
- activity, negative = cell killing [1, 2]: -15.6%
- activity, negative = cell killing [1, 3]: -21.5%
- activity, negative = cell killing [1, 5]: -28%
- activity, negative = cell killing [1, 4]: -0.854%

Compound: CN(C)c1nc(N(C)C)nc(N(C)C)n1
- Potency (Tov112D): inactive
- activity, negative = cell killing [1, 6]: 0.771%
- activity, negative = cell killing [1, 7]: -14%
- activity, negative = cell killing [1, 8]: -14.3%
- activity, negative = cell killing [1, 9]: -32%

Compound: COc1cc2nc(N3CCN(C(=O)C4COc5ccccc5O4)CC3)nc(N)c2cc1OC (configuration not stated)
- Potency (Tov112D): inactive
- activity, negative = cell killing [1, 2]: -16.3%
- activity, negative = cell killing [1, 3]: -29.3%
- activity, negative = cell killing [1, 4]: -17.1%
- Potency ([1]; tumour line A): 11.2 µM (active)

Compound: CC12CC3CC(C)(C1)CC(N)(C3)C2
- Potency (Tov112D): inactive
- activity, negative = cell killing [1, 2]: 2.01%
- activity, negative = cell killing [1, 3]: -1.27%
- activity, negative = cell killing [1, 5]: 0.163%
- activity, negative = cell killing [1, 4]: 0.449%

Compound: CN1CCN(C2=Nc3cc(Cl)ccc3Nc3ccccc32)CC1
- Potency (Tov112D): inactive
- activity, negative = cell killing [1, 4]: 1.71%
- Potency ([1]; tumour line A): 11.2 µM (active)
- Potency ([1]; tumour line D): 35.5 µM (active)
